Assay results taken from ChEMBL document CHEMBL3988442, “University of Dundee, Small-Polar-MMV Screening Library” (2021).
Among all 48,000 compounds or so, about 13,000 (27%) showed an effect of 50% or more. Some of the results follow.

Each compound was assayed on Wolbachia pipientis (assay: Anti-Wolbachia Cell-Based Screen). Settings: 5 µM.
Type: functional
Set-up: scale not given: in the data most compounds retested in dose-response had high values

SMILES | Percent Effect [%]
NC(=O)NCC1CCCCN1C(=O)c1ccc(Br)s1 (stereo unspecified) | 13.78
COc1ccc(C(C)NCCc2ccc(NC(C)=O)cc2)cc1F (stereo unspecified) | 98.08
Cc1nc2cc(OCc3nc(C(=O)NC(CO)CO)co3)ccc2s1 | -12.2
Cc1occc1C(=O)Nc1ccnc(OC2CCOC2)c1 (stereo unspecified) | 30.35
Cc1nc(CN2CCN(C(=O)COCc3ccccc3)CC2)no1 | 3.654
O=C(O)C(F)(F)F.O=C(c1ccccn1)N1CC[C@H]2[C@H]1CCN2S(=O)(=O)C1CC1 | -10.64
CC(C)c1nc(CN2CCCC2Cn2cccn2)no1 (stereo unspecified) | 118.9
CC1(COc2ccccc2)NCCc2[nH]cnc21 (stereo unspecified) | 7.349
CC(C)(C)CNCC1(O)CCCN(Cc2ccccc2F)C1=O (stereo unspecified) | -15.35
O=S(=O)(Cc1ccccc1)NCC1CCCN(Cc2cccs2)C1 (stereo unspecified) | -20.75
CCOc1ccc(C(=O)N2CCN(c3nccn3C)CC2)cc1.Cl | 123.5
Cn1ccc(C(=O)NCC2(O)CCN(c3cnccn3)C2)n1 (stereo unspecified) | 120.2
O=C(NCCNc1cnccn1)N1CCN(c2nccs2)CC1 | 115.8
CN1CC(c2ccccc2)CC2(CCN(C(=O)c3ccccc3)CC2)C1 (stereo unspecified) | 1.137
CCN(Cc1ccoc1)C(=O)c1ccc(C)c(S(N)(=O)=O)c1 | 0.3555
Cc1ncsc1CCn1ccnc1-c1cc2n(n1)CCCNC2 | -9.491
CCNc1cc2c(nn1)CCN(C(=O)c1c(C)noc1C)C2 | 134.6
CCCN(C(=O)CN1CCN(CCO)CC1)C1=CCCCC1 | 10.87
CC(C(=O)O)N1CC2(CCC1=O)CCN(CCc1ccccc1)CC2 (stereo unspecified) | -3.737
Cc1noc(C)c1C1CCCN1C(=O)CN1CC2(CCNCC2)OC1=O (stereo unspecified) | -18.41
C=C(C)Cn1ccc2cc(OC)c(F)cc2c1=O | -16.88
CN1CCN([C@@H]2CCN(C(N)=O)[C@H]2Cc2ccccc2)CC1 | -47.59
COCCC1(CO)CCCN(Cc2ccncc2)C1 (stereo unspecified) | -9.658

SMILES | Percent Effect [%]
O=C(Cc1cccs1)NCC1Cn2nnc(-c3ccoc3)c2CO1 (stereo unspecified) | 6.925
COc1c(C)cnc(CN(C)C(=O)Nc2ccc3c(c2)CCO3)c1C | 3.992
CCc1nc(C2CCCN2CC(=O)Nc2c(C)n[nH]c2C)no1 (stereo unspecified) | 6.679
COC(=O)c1ccc(CN2CCC(c3noc(C)n3)CC2)s1 | 44.67
CCCC(=O)N1CCC(c2cc3cccnc3c(O)n2)CC1 | 125.1
O=C(O)C(F)(F)F.O=C(O)C(F)(F)F.O=C1NC2(CCN(Cc3nccs3)CC2)CC1c1ccncc1 (stereo unspecified) | -14.31
COc1ccc(CCNC(=O)Nc2cc(C)nn2C)cc1 | -34.88
COc1c(Cl)cc(C(=O)NCCNc2ncccn2)cc1Cl | 11.68
CC(C)N1CCc2[nH]nc(C(=O)N3CCOCC3)c2C1.O=C(O)C(F)(F)F.O=C(O)C(F)(F)F | -15.4
Cc1nc(C)n(CC2CCCN2CC(=O)N(C)Cc2ccc(C)o2)n1 (stereo unspecified) | 1.913
Cn1cc(C(=O)N2CCN(c3ccc(F)cc3)CC2)ccc1=O | 27.16
CCSCCC(=O)Nc1ncn(Cc2cccnc2)n1 | -3.764
CCNc1cc2c(nn1)CCN(C(=O)c1cc3nc(C)ccc3o1)C2 | 0.3764
COCCN(C)C[C@@H]1CN(C(=O)c2ccc(C)cc2)C[C@@H]1CO | 166.3
O=C1CSc2ccccc2N1Cc1noc(C2CCCO2)n1 (stereo unspecified) | 108.8
O=C(c1cccc2c1OCCO2)N1CCCCC1Cn1cccn1 (stereo unspecified) | 4.366
COc1ccc(CN2CCCN(c3cc(C(N)=O)ccn3)CC2)cc1 | 15.11
Cc1c(C(=O)N2CCC2(C)C)nnn1-c1cccc2cccnc12 | 0.9445
CCN(CCc1nc2cc(C)ccc2[nH]1)C(=O)[C@@H](N)COC | 2.321
CC(O)CN1CCN(C(=O)CN(C)c2ccc(Cl)cn2)CC1 (stereo unspecified) | -12.66
Nc1nc(C2CCN(C(=O)c3cncs3)CC2)cs1 | -2.594
O=C(NCCCn1cccn1)N1CCCC1c1ccncc1 (stereo unspecified) | 20.68
NC(=O)CN1CCC(C(=O)NCc2ccc3nonc3c2)CC1 | -14.82

SMILES | Percent Effect [%]
CN(C)C(=O)[C@@H]1CC[C@@H]2[C@@H](CCN2Cc2nccs2)O1.O=C(O)C(F)(F)F | 98.79
COCCN(C)C(=O)Nc1ccc2c(ccn2CC(=O)N(C)C)c1 | 5.654
COc1ccc(CNC(=O)CNc2ccccc2OC)cc1 | -12.04
CC(C)c1nsc(N2CCOC3(CCCC3)C2)n1 | -27.55
COc1cccc(CNCc2ccnc(N3CCOCC3)c2)c1OC | 119.8
O=C(O)C(F)(F)F.O=C(c1cccnc1)N1CCOC2(COCCN(c3cncnc3)C2)C1 (stereo unspecified) | -2.912
O=C(Cc1cn2ccccc2n1)N1CCCC(n2cccn2)C1 (stereo unspecified) | 62.83
COCCN1CCC(CN(C)c2ncnc3c2c(C)nn3C)C1 (stereo unspecified) | -22.39
O=C(Nc1ccc(F)cc1)C1CSCN1 (stereo unspecified) | 136.1
Cn1cc(S(=O)(=O)NC(=O)C2(c3cccc(Cl)c3)CC2)cn1 | 9.889
Cc1ccc(-c2nc(CN(Cc3cccs3)C3CCS(=O)(=O)C3)cs2)o1 (stereo unspecified) | 4.898
COc1ccc(CN(C)C(=O)NCc2c(C)cc(C)[nH]c2=O)cc1 | -0.4347
CCn1c(CN2CCCC(Cn3cncn3)C2)nc2c(F)cccc21 (stereo unspecified) | -3.133
O=C(Cc1ccsc1)N1C[C@H]2CCC[C@@]2(COCc2ccccn2)C1 | 101.3
OCCN(Cc1nc(-c2ccc3c(c2)OCO3)no1)CC1CC1 | -12.91
Cc1ccccc1OC1CCN(S(=O)(=O)c2c(C)n[nH]c2C)CC1 | 120.4
Cc1nc(-c2c(-c3ccccc3)ncn2CCCN2CCOCC2)c[nH]1 | -4.456
CSC(CNS(C)(=O)=O)c1cccc(Cl)c1 (stereo unspecified) | 9.109
COc1ccc(-c2csc(-c3cccc(C(=O)O)c3)n2)cc1OC | -12.11
CC(C)(C)c1cn2nc(N3CCCCC3Cn3cncn3)sc2n1 (stereo unspecified) | 11.04
CCN1CCN(C2CCN(C(C(N)=O)c3ccc(F)cc3)CC2)C1=O (stereo unspecified) | -3.81
Cc1nnc(CN(C)CC(=O)N2CCCN(C3CCCC3)CC2)n1C | -1.28
COC(=O)c1ccc(N2CCN(Cc3csc(C)n3)CC2)nn1 | -1.977

SMILES | Percent Effect [%]
CCC(C(=O)NCc1cc(N2CCOCC2)ncn1)n1cccn1 (stereo unspecified) | -0.1761
Fc1ccc(CN2CCO[C@H]3[C@H](OCCN4CCCC4)CC[C@@H]32)cc1.O=C(O)C(F)(F)F.O=C(O)C(F)(F)F | -15.45
CSCCC(NC(=O)c1nc(SC)ncc1Cl)C(=O)O (stereo unspecified) | 130.6
CS(=O)(=O)NCc1cncc2c1CCN(C(=O)c1ccccn1)C2 | 100.5
CNC1CCN(C2CCN(c3ccc(-c4ccco4)cc3)CC2)CC1 | -8.193
COc1cccc(-c2noc(-c3ccc(NCCCN)nc3)n2)c1OC | -11.46
COCC(=O)NCc1cc(=O)n2c(n1)CN(Cc1ccoc1)CCC2 | 84.57
Cc1csc(N2CCN(CCc3ccccn3)CC2C)n1 (stereo unspecified) | 3.431
c1cn(CCc2c[nH]cn2)c(-c2cc(CN3CCCC3)cs2)n1 | -0.5916
NC(=O)[C@@H]1Cc2ccccc2CN1S(=O)(=O)N1CCCCC1 | 78.36
CCCS(=O)(=O)N1CCOC2(COCCN(C(C)=O)C2)C1 (stereo unspecified) | -8.657
COc1ccc(N(C(=O)c2cnc(C)cn2)C(C)C)cc1F | 9.374
CC(C(=O)Nc1cccc(F)c1)N(C)CCN1CCOCC1 (stereo unspecified) | 11.62
CCN(C)c1ncnc2c1CCN(C(=O)c1cnccn1)CC2.O=C(O)C(F)(F)F | 3.18
O=C(c1ccc(O)cc1)N1CCN(C(=O)c2ccc3c(c2)COC3)CC1 | -5.572
CNC(=O)[C@@H]1C[C@H](N)CN1S(=O)(=O)c1cc(C)c(Cl)cc1C | 4.211
Cc1cc(=O)n2ncnc2n1CC(O)c1ccc(F)cc1F (stereo unspecified) | -38.21
O=C(CCNC(=O)C1=Cc2ccccc2OC1)NCc1ccncc1 | -4.464
O=C(c1cnc2c(cnn2C2CCCC2)c1)N1CCN(CCO)CC1 | 107.7
CCOC1CCN(C(=O)NCc2ccc(CN3CCOCC3)cc2)CC1 | -24.74
O=S(=O)(NCCn1ccc(-c2ccccn2)n1)C1CC1 | -6.765
COC(=O)N1CCCC(C(=O)NCCc2c[nH]c3cc(C)ccc23)C1 (stereo unspecified) | 127.8
CC(C)c1nc2n(n1)CC(NCc1nc(-c3ccccn3)no1)CC2 (stereo unspecified) | 1.998

SMILES | Percent Effect [%]
Cc1ccc2nc(CN(Cc3ccc(C#N)cc3)C(C)C)cc(=O)n2c1 | -2.733
CCCNC(=O)c1nc2c(o1)CN(C(C)=O)C2 | 21.64
O=C(CCC1CCCC1)N1CCC(c2ncc3c(n2)CCNC3)CC1 | -4.401
Cc1nc(CN(C)Cc2cnc(N3CCOCC3)s2)no1 | 89.45
Cc1ccccc1OCC(O)CN1CCC(Cn2cccn2)CC1 (stereo unspecified) | 111.1
Cc1cc(C(=O)NCc2ccnc(N(C)C)c2)c(C)o1 | 4.439
CCOCC1CN(S(=O)(=O)C2CC2)Cc2ncn(CC3CC3)c21 (stereo unspecified) | 93.99
CN(C)C(=O)c1cc2c(nc1NCC1CC1)CCNCC2 | 103.6
O=C(COCc1ccccc1Cl)N1CCCC(n2cccn2)C1 (stereo unspecified) | 1.04
Cc1ncccc1NC(=O)[C@@H]1CCO[C@@H]2CCN(c3ccncn3)C[C@H]21 | 113.9
Cc1cnn(CC2CCCN2Cc2nnc(C(C)C)o2)c1 (stereo unspecified) | 94.36
Cn1nc(C(=O)N2CCCCC2c2nc3cc(F)ccc3[nH]2)ccc1=O (stereo unspecified) | 6.226
CN(Cc1nc(-c2ccccc2)no1)Cc1cnc(N2CCOCC2)s1 | 97.7
CN(CCc1nc2cc(Cl)ccc2[nH]1)C(=O)c1ncn[nH]1 | 8.261
COc1cccn(Cc2nnc(-c3cccnc3)o2)c1=O | -29.57
O=C(c1cccc(N2CCCC2=O)c1)N1CCCC(n2cncn2)C1 (stereo unspecified) | 0.04653
COCCNC(=O)c1nc2c(s1)CCCN2Cc1ccccc1 | 6.623
CNC(=O)[C@@H]1C[C@H](N)CN1Cc1cc2cc(OC)ccc2nc1O | 8.618
CN(C)CCn1ccnc1C1CCCN(C(=O)CCc2cccnc2)C1 (stereo unspecified) | -16.88
